Results filed as inconclusive are left out. Activity calls are given as the source filed them. Calls come from the whole dose curve; as a rule, active = well fitted inhibition curve with a large enough effect; inconclusive = small, poorly fitted or top-dose-only effect; inactive = no such curve, though single readings can be large or run the other way.
experiment: BET inhibitor-based combinations targeting novel dependencies in MECOM-rearranged (r) AML: MV-4-11 cell line (AID 2202233); details: MV-4-11 AML viability, CellTiter-Glo luminescence, 48 h; series mostly up to 46 µM; note: nearly all actives have a fitted effect of over 45% in size
Method in brief: (§1)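 Activity is given as area under the curve and as Z-AUC, mean-centred within each cell line. It comes from 11-point dose curves normalized to DMSO and empty wells. CellTiter-Glo luminescence was read after 48 hr drug exposure of 500 cells/well.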
Potency is the fitted concentration of half-maximal effect.

Structure (SMILES) | Potency
CC(C)(C)c1nc2c3cc[nH]c(=O)c3c3cc(F)ccc3c2[nH]1 | 1.18 µM (active)
COc1ccc(C(=O)N2CCN(C(=O)/C=C/c3ccc(Br)cc3)CC2)cc1 | 11.8 µM (active)
Cc1c(C(=O)Nc2ccc(Oc3ccnc4[nH]cc(-c5ccccc5)c34)c(F)c2)c(=O)n(-c2ccc(F)cc2)n1C | 0.0742 µM (active)
Cc1ccc2cc(-c3c(C)ccc(C(=O)c4c(-c5ccccc5)n(C)n(-c5ccccc5)c4=O)c3N)ccc2n1 | inactive
Nc1nc(OC(c2ccc(-c3cccc(F)c3)cc2)C(F)(F)F)cc(-c2ccc(C[C@@H](N)C(=O)O)cc2)n1 (stereo partly specified) | inactive
FC(F)(F)c1ccc(CNc2ccc(Cc3c[nH]c4ncc(Cl)cc34)cn2)cn1 | 0.934 µM (active)
CC1=C(/C=C/C(C)=C/C=C/C(C)=C/C=C/C=C(C)/C=C/C=C(C)/C=C/C2=C(C)CCCC2(C)C)C(C)(C)CCC1 | 23.5 µM (active)
C=CC(=O)Nc1cc(N2CCN(CC)CC2)ccc1Nc1cc(N(C)C(=O)Nc2c(Cl)c(OC)cc(OC)c2Cl)ncn1 | 20.9 µM (active)
Cc1cc(-c2ccc(CC(=O)Nc3ccc(-c4cccnc4)cc3)cc2)ccn1 | 13.2 µM (active)
Cc1cc(Nc2cc(N)ncn2)c(=O)n2c1C(=O)NC21CCCCC1 | 8.11 µM (active)
C[C@H]1CN(C2COC2)CCN1c1ccc(Nc2cc(-c3ccnc(N4CCn5c(cc6c5CC(C)(C)C6)C4=O)c3CO)cn(C)c2=O)nc1 | 14.8 µM (active)
O=C(NO)c1cnc(NC2(c3ccccc3)CC2)nc1 | 3.32 µM (active)
Cn1cc(C2=C(c3cn(C)c4cc([N+](=O)[O-])ccc34)C(=O)NC2=O)c2ccccc21 | 0.833 µM (active)
O=C(O)CCC=CCC[C@@H]1[C@H](N2CCCCC2)[C@@H](O)C[C@@H]1OCc1ccc(-c2ccccc2)cc1 | inactive
CC(C)=CCC/C(C)=C/CC/C(C)=C/CSc1ccccc1C(=O)O | 11.8 µM (active)
CCC[C@H](Nc1nc(-c2ccc(NC(=O)NCC)c(OC)c2)ncc1C)c1cccnc1 | 0.0525 µM (active)
O=C1NC(=O)/C(=C\c2ccc(-c3ccc(F)cc3)o2)S1 | inactive

experiment: BET inhibitor-based combinations targeting novel dependencies in MECOM-rearranged (r) AML: HNT-34 cell line (AID 2202234); details: HNT-34 AML viability, CellTiter-Glo luminescence, 48 h; series mostly up to 46 µM; note: nearly all actives have a fitted effect of over 35% in size
Method in brief: as §1

Structure (SMILES) | Potency
Clc1cccc(C(c2ccc3nc[nH]c3c2)n2ccnc2)c1 (stereo unspecified) | inactive
NS(=O)(=O)c1ccc(Cc2c(-c3cccc(-c4ccccc4)c3)nn(-c3nc(C(=O)O)cs3)c2CC2CC2)cc1 | inactive
C[C@]12CC[C@@H]3c4ccc(O)cc4CC[C@H]3[C@@H]1C[C@@H](O)[C@@H]2O | inactive
CS(=O)(=O)c1ccc(-c2cnc(NCc3ccco3)n3cnnc23)cc1 | inactive
CC(=O)O/N=C1/C(c2c(O)[nH]c3cc(Br)ccc23)=Nc2ccccc21 | 2.95 µM (active)
CC(C)(C)S(=O)(=O)c1ccc2nccc(Nc3n[nH]c4ccc(F)cc34)c2c1 | inactive
Nc1nc2cc(-c3ccc4ncc(C(=O)N5CCOCC5)n4c3)ccc2o1 | 16.6 µM (active)
Cc1cc(O)c(-c2ccc([C@@H](C)CN)cc2)c2c1[nH]c(=O)c1sccc12 | 0.0417 µM (active)
CCn1c(=O)c2c(nc(/C=C/c3ccc(OC)c(OC)c3)n2C)n(CC)c1=O | inactive
C=C1CCC[C@]2(C)C=C3OC(=O)C(C)=C3C[C@@H]12 | inactive
NC1=N[C@@]2(c3cc(NC(=O)c4ccc(F)cn4)ccc3F)COC[C@H]2CS1 | inactive
CC(/C=C/[C@@H]1C[C@]1(C)c1ccc2c(c1)C(C)(C)CCC2(C)C)=C\C(=O)O | 18.6 µM (active)
CS(=O)(=O)c1ccc([C@@H](CC2CCCC2)C(=O)Nc2nccs2)cc1 | inactive
C=CC[C@@H]1/C=C(\C)C[C@H](C)C[C@H](OC)[C@H]2O[C@@](O)(C(=O)C(=O)N3CCCC[C@H]3C(=O)O[C@H](/C(C)=C/[C@@H]3CC[C@@H](O)[C@H](OC)C3)[C@H](C)[C@@H](O)CC1=O)[C@H](C)C[C@@H]2OC | 23.5 µM (active)
C[C@H](Nc1nc(N[C@H](C)C(F)(F)F)nc(-c2cccc(Cl)n2)n1)C(F)(F)F | inactive
O=C(N[C@@H](c1ccccc1)[C@@H]1CCCCN1)c1cccc(C(F)(F)F)c1Cl | 18.6 µM (active)
O=C(Nc1nccs1)C(c1cc(F)ccc1O)N1Cc2ccccc2C1=O (stereo unspecified) | 16.6 µM (active)
CN(CCOc1ccc(-c2ccc3c(c2)OCO3)cc1C(C)(C)C)CC(=O)O | inactive
CNC(=O)Cn1cc(-c2ccc3c(c2)C(F)CC32NC(=O)N(CC(=O)N(Cc3ccc(F)cc3)C(C)C(F)(F)F)C2=O)cn1 (stereo unspecified) | 0.0833 µM (active)

Source: PubChem BioAssay (NCATS)
